For 70 compounds, B-score results are on record in PubChem BioAssay AID488922 (Johns Hopkins Ion Channel Center, 2010).

SMILES strings stand for the structures. Out of some 310,000 compounds screened, about 3,800 (1.2%) were called active.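 The calls were made as follows: active = ratio B-score over 3 SD below the library mean, with starting fluorescence within 5 SD of its mean; inactive = the rest, inconclusive results apart.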 What follows is part of a selection rich in actives, with near analogues and random picks from the rest.

Potassium channel subfamily K member 9 (Homo sapiens), sequence (Q9NPC2 whole entry, looked up): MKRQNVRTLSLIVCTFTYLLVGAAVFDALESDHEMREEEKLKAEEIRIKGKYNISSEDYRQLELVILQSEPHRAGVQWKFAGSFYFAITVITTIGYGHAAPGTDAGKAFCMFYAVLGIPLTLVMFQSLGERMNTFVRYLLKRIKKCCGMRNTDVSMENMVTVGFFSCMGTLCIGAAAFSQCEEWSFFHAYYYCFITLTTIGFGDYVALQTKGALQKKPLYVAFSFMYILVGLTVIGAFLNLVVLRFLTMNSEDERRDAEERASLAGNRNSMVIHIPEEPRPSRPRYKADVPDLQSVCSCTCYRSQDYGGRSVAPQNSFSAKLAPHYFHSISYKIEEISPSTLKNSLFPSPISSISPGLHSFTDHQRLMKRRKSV

The assay addresses Potassium channel subfamily K member 9 (Homo sapiens) (UniProt Q9NPC2). Put plainly: KCNK9 potassium channel inhibitors, primary screen, HEK293 cells, thallium flux (AID 488922).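 As to B-score: negative B-score means less thallium flux so channel inhibition.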 Particulars: HEK293 KCNK9, FluxOR thallium flux fluorescence, at 10 µM; active compounds read low.
As to `CN(CC(=O)Nc1ccc(F)cc1)CC(=O)Nc1ccc(Cl)c(S(=O)(=O)N2CCOCC2)c1`, the B-score entry is “inactive”.

Regarding `C/C(=N\NC(=O)CCn1nc(C)cc1C)C(C)(C)C`, the B-score result is “inactive”.

On to `Cc1cc(NC(=O)CSc2nc3cc(Cl)ccc3c(=O)n2Cc2ccco2)no1`, for which the B-score result was “inactive”.

`O=C(N/C(=C\c1ccc(O)cc1)C(=O)N1CCCCC1)c1ccccc1`: the B-score result is “inactive”.

Take `COc1cccc(NC(=O)CN(C)CC(=O)Nc2ccc3c(c2)CCC3)c1`: the B-score entry was “inactive”.

Turning to `CC(C)(C)n1nnnc1C(c1cccs1)N(Cc1cccnc1)CC1CCCO1` (stereo not given), the B-score result is “inactive”.

Regarding `O=c1oc2ccccc2cc1-c1csc(Nc2ccc(O)cc2)n1`, the B-score result was “inactive”.

Consider `COc1ccc(C2CC(c3cccs3)=Nc3ccccc3S2)cc1OC` (stereo not given), for which the B-score was -8.55 (active).

For the compound `CN(C)Cc1ccccc1C1(O)c2ccccc2CSc2ccccc21` (stereo not given), the B-score is -6.84 (active).

As to `COc1cc(NC(=S)NCCSc2ccc(C)cc2)cc(OC)c1`, the B-score is -9.28 (active).

In the case of `COc1ccc(S(=O)(=O)N2CCN(C(=O)N(C)C)C2C)cc1` (stereo not given), the B-score result was “inactive”.

For `O=C(CSc1ccc(-c2ccco2)nn1)Nc1cccc(F)c1`, the B-score result is “inactive”.

Take `Cc1sc2nc(CSCC(=O)NC3CCCCC3)[nH]c(=O)c2c1C`: the B-score entry is “inactive”.

With `O=C(/C=C/c1ccc([N+](=O)[O-])cc1)NCCSCc1ccco1`, the B-score entry is “inactive”.

`O=C(COc1ccc(Cl)cc1Cl)NCCCNC(=O)c1cnccn1`: the B-score entry was “inactive”.

On to `COC(=O)CCCC1=CC2=C(c3ccccc3)C(=O)C(C)(OC(=O)C3CCCC3)C(=O)C2=CN1c1ccc(OC)cc1` (stereo not given), for which the B-score result is “inactive”.

Regarding `O=c1c([N+](=O)[O-])cc(C(F)(F)F)cn1Cc1cccc(Cl)c1`, the B-score result is “inactive”.

In the case of `CNC(=S)N1N=C(c2ccccc2)CC1c1ccc(Br)cc1` (stereo not given), the B-score entry was “inactive”.

Consider `Cc1cccc(NC(=O)CSc2nnc(CCCCCNC(=O)OC(C)(C)C)o2)c1C`, for which the B-score entry was “inactive”.

`CCCn1nc(Oc2nc(NC(C)C)nc(N(C)C)n2)ccc1=O`: the B-score entry was “inactive”.

Take `O=C(COC(=O)c1c2c(nc3ccccc13)CCCC2)c1ccc(Br)s1`: the B-score is -9.29 (active).

Turning to `CC[C@]1(c2ccccc2OC)C(=O)N(C(=O)OC)N1C(=O)OC`, the B-score result was “inactive”.

Turning to `COc1cc(Cl)c(C)cc1NC(=O)CSc1nnc(-c2ccco2)n1CC(C)C`, the B-score was -10 (active).

As to `O=C(Nc1ccc2c(c1)OCCO2)C(c1ccc(F)cc1)N1CCCCC1` (stereo not given), the B-score result is “inactive”.

Turning to `COc1cc(C(=O)OCC(=O)N(CC(C)C)C2CCS(=O)(=O)C2)ccc1OCC(C)C` (stereo not given), the B-score result was “inactive”.

Take `O=C(CSc1ncnc2scc(-c3ccccc3)c12)NCc1ccc2c(c1)OCO2`: the B-score is -6.9 (active).

Turning to `CC(C)C(=O)Nc1cccc(NC(=S)NC(=O)C(c2ccccc2)c2ccccc2)c1`, the B-score is -14.9 (active).

For `NC(N)=Nc1nc(-c2ccccc2)c2cc(Cl)ccc2n1`, the B-score is -6.86 (active).

Regarding `CC(C)C(=O)NC(=S)Nc1ccccc1F`, the B-score result is “inactive”.

With `CN(C(=O)c1cccc(OC2CCN(S(=O)(=O)N(C)C)CC2)c1)C1CCOC1` (stereo not given), the B-score entry was “inactive”.

Consider `O=[N+]([O-])/C=C/c1ccc2c(ccn2Cc2ccccc2)c1`, for which the B-score was -9.63 (active).

Consider `Cc1ccc(-n2ncc3c(Nc4cccc(C(=O)O)c4)ncnc32)cc1`, for which the B-score result is “inactive”.

As to `Cc1noc(C)c1C(=O)OCC(=O)N1CCN(S(=O)(=O)c2ccc3ccccc3c2)CC1`, the B-score result was “inactive”.

In the case of `Cc1nc2ccccc2c(=O)n1NC(=O)c1ccc(Cl)c([N+](=O)[O-])c1`, the B-score result was “inactive”.

In the case of `c1ccc(C2CNCc3c2ccc2ccccc32)cc1` (stereo not given), the B-score entry is “inactive”.

Consider `Cc1[nH]nc(SCC(=O)NCC(C)C)c1[N+](=O)[O-]`, for which the B-score entry is “inactive”.

As for `CC(CC(=O)O)CC(=O)NNC(=O)c1cccc(Br)c1` (stereo not given), the B-score result was “inactive”.

In the case of `COc1ccc(N2CCN(C(=O)CNC(=O)c3ccc(Br)o3)CC2)cc1`, the B-score entry is “inactive”.

Turning to `O=C(C[C@H]1C(=O)N(c2ccc(F)c(F)c2)C[C@@H]1Cc1ccccc1)Nc1ccccc1`, the B-score is -12.2 (active).

As for `O=C(c1cc2sccc2n1Cc1ccc(F)cc1)N1CCc2ccccc21`, the B-score entry is “inactive”.

For the compound `COc1cc2c(C(=O)N(C)c3cc(Cl)ccc3OC)cn(C)c(=O)c2cc1OC`, the B-score result was “inactive”.

Consider `Cc1ccnc(NC(=O)Cn2ccc([N+](=O)[O-])n2)c1`, for which the B-score entry is “inactive”.

For `Cc1ccccc1-c1nc(CS(=O)(=O)CC(=O)NC(C)c2ccccc2)c(C)o1` (stereo not given), the B-score entry was “inactive”.

Consider `O=C(O)c1ccccc1C(=O)Nc1ccccc1[N+](=O)[O-]`, for which the B-score entry was “inactive”.

Consider `Cc1c(NC(=O)c2cc(-c3ccc(Cl)s3)nc3ccccc23)c(=O)n(-c2ccccc2)n1C`, for which the B-score entry is “inactive”.

On to `O=C(NCCc1ccc(Cl)cc1Cl)c1cc([N+](=O)[O-])c[nH]c1=O`, for which the B-score entry is “inactive”.

Take `CCCCn1c(=O)c(C(C)=O)c(O)c2ccccc21`: the B-score result was “inactive”.

Consider `C/C(=N\N(C)C)c1ccc(OCCOc2ccc([N+](=O)[O-])cc2)cc1`, for which the B-score entry was “inactive”.

As for `Cc1ccc(-c2csc(-c3c[nH]c4ccccc34)n2)cc1`, the B-score result is “inactive”.

Take `Cc1cc(C)n(CCNS(=O)(=O)c2ccc(Cl)cc2)n1`: the B-score entry is “inactive”.

Regarding `CCOc1ccc2c(c1)C(c1ccc(C)cc1)=NNC(c1ccc(C)cc1)=N2`, the B-score entry is “inactive”.

For `O=C(Cc1csc(Nc2nc(=S)[nH]c3ccccc23)n1)NCCCN1CCN(c2cccc(Cl)c2)CC1`, the B-score entry was “inactive”.

On to `CC(C)c1c(C(=O)N/N=C/c2ccccc2C(=O)O)nnn1-c1nonc1N`, for which the B-score entry was “inactive”.

As for `COc1ccc(C2Nc3ccccc3C(=O)N2Cc2ccccc2)cc1Cn1nnc2ccccc21` (stereo not given), the B-score is -8.45 (active).

With `CCOC(=O)[C@@H]1[C@H]2COc3ccc(Br)cc3[C@H]2N2C(=O)N(c3ccc(Cl)cc3)C(=O)[C@@]12C`, the B-score was -10.9 (active).

`CCCCCCCCCCOC(=O)Cn1c(COc2cccc(OC)c2)[n+](C)c2ccccc21`: the B-score was -17.1 (active).

Regarding `COc1cccc(-c2cc(C(=O)N3CCN(c4ccccc4OC)CC3)no2)c1`, the B-score entry was “inactive”.

Regarding `O=S(=O)(Nc1ccccc1Br)c1cccs1`, the B-score entry was “inactive”.

As to `CC1=C(N2CCN(c3ncccn3)CC2)CCC1=O`, the B-score result is “inactive”.

As to `CC(C)(C)c1ccc(C(=O)NCc2ccco2)cc1`, the B-score result was “inactive”.

As for `Cc1ccc(OCCCn2c(=O)oc3ccccc32)cc1`, the B-score result was “inactive”.

With `COc1ccc2cc(CCl)c(Cl)nc2c1`, the B-score entry was “inactive”.

As to `CCc1ccc(NC(=O)NC(C)c2ccc3c(c2)OCO3)cc1` (stereo not given), the B-score result was “inactive”.

Consider `CS(=O)(=O)N(CC(=O)Nc1ccc(F)cc1)C1CCCCC1`, for which the B-score entry is “inactive”.

For the compound `FC(F)(F)c1cc(-c2ccco2)nc(NCc2ccc(Cl)cc2)n1`, the B-score was -8.22 (active).

Turning to `O=C(COC(=O)/C(=C/c1cccs1)c1cccs1)NCc1ccccc1Cl`, the B-score was -9.72 (active).

For the compound `Cn1ccs/c1=N\S(=O)(=O)c1ccc(C(C)(C)C)cc1`, the B-score entry is “inactive”.

Consider `O=C(CSc1nc(-c2ccccc2)cs1)Nc1cccc([N+](=O)[O-])c1`, for which the B-score was -7.08 (active).

Turning to `CCC1CCCCN1C(=S)Nc1ccc(C(C)=O)cc1` (stereo not given), the B-score result is “inactive”.

For `c1n[nH]c(NCc2ccc3c(c2)OCO3)n1`, the B-score result is “inactive”.
